Compound activity as filed in PubChem BioAssay.
Hits are enriched below; roughly 13% of the tested compounds scored in any of these assays.
HCV inh – inhibitors of hepatitis C virus infection; 340,000 compounds, 3.4% hits; Huh7.5.1 HCVcc-Cre infection, luciferase reporter, 44 h; Potency, µM (doses to about 41.8 µM), inactives show at the top dose activity change, negative = inhibition, hits mostly inhibitors; AID 651820; also: potency is read from the fitted curve at half-maximal effect
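Infectious HCV cell culture screen: compound-treated cells (1,000/well, pre-plated 4 h) are infected with HCVcc-Cre at roughly 0.5 moi and grown 44 h. Infection is quantified by luciferase signal after 15 min substrate incubation at room temperature.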
HCMV antiviral – inhibitors of human cytomegalovirus. HFF cells, HCMV-luciferase reporter, 72 h; stronger effect = lower value. activity change, negative = inhibition, % at 57.5 µM. 410,000 compounds, 4.5% hits; in the data active = activity change below about -60%; inconclusive = no clear call, values can overlap the other calls; inactive = above about -39%
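Steps: HFFs plated, 16 h 37C; compounds added; HCMV-luciferase added to MOI 1 PFU/cell; 72 h 37C; OneGlo reagent, 5 min room temperature; luminescence read, normalized to controls.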
Pf growth 48h – P. falciparum growth inhibition at 48 hours (one generation) | P. falciparum luciferase growth in erythrocytes, 48 h | Potency, µM (doses to about 28.7 µM), for inactives: at the highest dose activity change, negative = inhibition, usual class: inhibitors | 310,000 compounds, 5.9% hits | AID 504832; also: potency is read from the fitted curve at half-maximal effect
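Compounds are pin-transferred into medium, infected erythrocytes (2% hematocrit, 0.1% parasitemia final) are added, and plates sit one parasite generation at 37 C in 5% CO2. Detection reagent is then added and luminescence measured.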
Pf growth 96h – P. falciparum growth inhibition at 96 hour, primary screen for plastid delayed-death inhibitors. P. falciparum luciferase reporter growth, 96 h. 320,000 compounds, 6.9% hits. Potency, µM (titrated, usually from 28.7 µM), inactives show at the top dose activity change, negative = inhibition, usual class: inhibitors; also: potency is read from the fitted curve at half-maximal effect
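Erythrocytes infected with luciferase-expressing P. falciparum were dispensed at 2% hematocrit and 0.05% parasitemia (final), then incubated with compounds 96 hours at 37 C in 5% CO2. Luminescence after detection reagent addition reported growth.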
Active calls of the source: *; ? = inconclusive; . = no result shown; [ ] = dose if it differs, or a comment. Unless noted, calls follow the shape of the dose curve; as a rule, active = well fitted inhibition curve with a large enough effect; inconclusive = small, poorly fitted or top-dose-only effect, or another doubt; inactive = no such curve, though single readings can be large or run the other way. % is scaled to controls: 0 for no effect and ±100 for the full control effect.

SMILES	HCV inh	HCMV antiviral	Pf growth 48h	Pf growth 96h
CCn1c2ccccc2c2cc(/C=N/n3cn[nH]c3=S)ccc21	11µM*	-31	?	8.3µM*
Cc1cccc(NC(=O)N2CCC(C(=O)c3ccc(F)cc3)CC2)c1	?	-64*	-8%	4%
Cc1ccc2c(CN3CCC(C)CC3)cc(=O)oc2c1C	-24%	22	?	?
CN(C)c1nc(-c2cccnc2)nc(-c2ccccc2)c1C#N	-1%	-35	?	?
CCOc1ccc(NC(=O)CSc2nc3ccccc3nc2N2CC(C)OC(C)C2)cc1 (stereo unspecified)	-4%	17	?	9.3µM*
COc1cccc(CN2CCNC(=O)C2CC(=O)NCc2cn3cccc(C)c3n2)c1OC (stereo unspecified)	5%	-26	-16%	20%
Oc1ccccc1C1CC(c2cccs2)=NC(c2ccc(Cl)cc2)N1 (stereo unspecified)	?	-70*	?	0%
COc1ccc(C=NN(C)C(=O)Nc2cccc(Cl)c2)cc1OC	.	-9	.	.
COc1ccc(C2=Nn3c(nnc3-c3ccccc3Cl)SC2)cc1OCC1CC1	.	-66*	.	.
Cc1cccc(NC(=O)COc2coc(CN3CCN(c4ccccc4)CC3)cc2=O)c1	2%	-34	9.3µM*	?
[O-][N+](=Nc1ccccc1)c1ccccc1	.	.	26%	31%
CN(Cc1ccccc1)C(=O)c1ccc(NC(=O)C2CCCN(C(=O)OC(C)(C)C)C2)cc1 (stereo unspecified)	6.3µM*	-39	.	.
CCN1C(=O)[C@H]2[C@@H](c3ccc(-c4ccc(F)cc4)c(OC)c3)N[C@@](CC(C)C)(C(=O)OC)[C@H]2C1=O	11%	25	2.3µM*	2.6µM*
COc1ccc(Cl)cc1NC(=O)CSC1=Nc2ccccc2C2=NC(CCC(=O)NCc3ccco3)C(=O)N12 (stereo unspecified)	.	-5	.	.
O=C(c1ccc(Cl)c(S(=O)(=O)N2CCCC2)c1)N1CCN(Cc2ccccc2)CC1	?	-10	.	.
CSc1ncccc1C(=O)NC1CCCc2c1cnn2-c1ccc(C)c(C)c1 (stereo unspecified)	8.9µM*	-29	19%	-7%
CC(C)(C)OC(=O)N1CCC(c2c(C(=O)Nc3ccc4c(c3)OCCO4)cnn2-c2ccccc2)CC1	.	0	.	.
CCC(C)NC(=O)c1ccccc1NC(=O)C1COc2ccccc2O1 (stereo unspecified)	22µM*	?	1.2µM*	?
CC(C)C(NC(=O)c1cccc(S(=O)(=O)N2CCOCC2)c1)C(=O)NCc1ccc(Cl)cc1 (stereo unspecified)	?	-23	?	-20%
Cc1ccccc1OCCC(=O)Nc1ccc(S(=O)(=O)N(C)C2CCN(C)CC2)cc1	?	-1	2.9µM*	3.7µM*
CCCn1c2ccccc2c2cnn(CC(=O)Nc3ccc(C)cc3Br)c(=O)c21	.	23	.	.
CCOc1ccc(S(=O)(=O)N2CCCCC2)c2ccccc12	?	-40	-11%	?
C=CCn1c(SCC(=O)NCc2ccc3c(c2)OCO3)nc2scc(-c3ccccc3)c2c1=O	?	89	?	?
O=C(C1=C[C@H](c2ccc3c(c2)OCO3)C[C@H](OCc2ccc(CO)cc2)O1)N1CCCCCCC1	35%[8.37 µM]	-3	?	?
Cc1ccc2c(c1)N(C(=O)N1CCC(C(=O)NCc3ccccc3C)CC1)CC(C)O2 (stereo unspecified)	.	-17	.	.
SMILES	HCV inh	HCMV antiviral	Pf growth 48h	Pf growth 96h
NC(Cc1ccc(Oc2cc(I)c(O)c(I)c2)c(I)c1)C(=O)O (stereo unspecified)	.	.	3%	-21%
Cc1ccc(S(=O)(=O)N2CCOC2CNC(=O)C(=O)NCCc2c[nH]c3ccccc23)cc1 (stereo unspecified)	?	-80*	0%	?
CNC(=O)c1cccc(-c2ccc3ncc(-c4cccc(C(=O)NCCN(C)C)c4)n3n2)c1	.	-30	.	.
C(=N\Nc1nc(-c2ccccn2)nc2ccccc12)/c1ccccc1	?	.	4.7µM*	2.1µM*
Cc1cc(C)c(NS(=O)(=O)c2cc(-c3onc(C)c3C)ccc2C)c(C)c1	.	-62*	.	.
O=c1c2cc([N+](=O)[O-])ccc2nc2n1CCCC2	0%	-65*	.	440%
CCCCOc1ccc(S(=O)(=O)Nc2ccc(-c3ccc(N4CCC(C)CC4)nn3)cc2)cc1	.	-16	.	.
O=C(Nc1ccccc1)Nc1nc(-c2ccccc2)cs1	-17%	?	-2%	24%
O=C(c1ccc(C(F)(F)F)cc1)C1CCCN(C(=O)CCc2ccncc2)C1 (stereo unspecified)	11µM*	-21	?	?
Cc1ccc(C(=O)NCc2ccccc2)cc1NC(=O)c1nsc2ccccc12	.	48	.	.
Clc1ccc(C(c2nnnn2C2CCCCC2)N(Cc2cccnc2)Cc2ccco2)cc1 (stereo unspecified)	20%	-1	?	?
Cc1ccc(N(CC(=O)Nc2ccccc2-c2ccccc2)S(=O)(=O)c2ccccc2)cc1	10µM*	-70*	?	6.6µM*
Cc1nc2nc(SCC(=O)NCc3ccccc3Cl)nn2c(C)c1Cc1ccccc1	.	-11	.	.
Cc1cc(O)cc(C)c1Cl	-20%	-38	15µM*	8.5µM*
Cc1cc(C)nc(Sc2ccc([N+](=O)[O-])cc2[N+](=O)[O-])n1	-1%	?	5.9µM*	-14%
COc1cc(CN(C(=O)c2ccc(Cl)cc2)C2CCS(=O)(=O)C2)cc(OC)c1OC (stereo unspecified)	.	0	.	.
COc1cc(/C=N/NC(=O)COc2ccc(Cl)cc2)ccc1OS(=O)(=O)c1ccc(C)cc1	11µM*	7	?	.
Cc1ncc(CO)c(/C=N/NC(=S)Nc2ccc(F)cc2)c1O	-19%	-12	-102%	13µM*
Cc1ccc(NC(=O)c2cc(S(=O)(=O)N3CCCCC3)ccc2N2CCOCC2)cc1S(=O)(=O)N(C)C	-19%	?	.	.
O=C(CC12CC3CC(CC(C3)C1)C2)NCC(c1ccc(F)cc1)N1CCOCC1 (stereo unspecified)	7%	-39	12µM*	12µM*
Cc1cccc(NC(=O)c2sc(-n3nc(C)c(Cc4ccc5c(c4)OCO5)c3C)nc2C)c1C	.	-8	.	.
COc1ccc(C(=O)NCc2nnc(SCC(=O)Nc3ccccc3)n2-c2ccc(F)cc2)cc1	.	14	.	.
COCCNC(=O)CSc1nc2ccccc2nc1Cc1ccc(C)cc1	.	-3	.	.
COc1ccccc1CNC(=O)CCc1c(C)c2cc3c(C)coc3cc2oc1=O	.	5	.	.
CCN(Cc1ccncc1)Cc1c(O)ccc2cc(Br)ccc12	6%	-32	5.9µM*	6.6µM*
CC1(C(=O)NS(=O)(=O)C2CC2)CCCN(C(=O)C2(c3ccc(Cl)cc3)CCCC2)C1 (stereo unspecified)	.	11	.	.
Cc1cc(Nc2cccc(Cl)c2)nc(-c2ccccc2O)n1	?	4	?	-83%
